In PubChem BioAssay (Tox21):
Records with an inconclusive call do not appear. Active and inactive are the calls of the source. Unless noted, calls follow the shape of the dose curve; as a rule, active = well fitted curve in the direction sought with a large enough effect in the repeat runs; inconclusive = weak or mixed curves; inactive = no such curve, though single readings can be large; an effect the other way counts as inactive or inconclusive.

Tests used:
[1] = target: Progesterone receptor (Homo sapiens) (UniProt P06401); test: qHTS assay to identify small molecule agonists of the progesterone receptor (PR) signaling pathway (AID 1346784; calls by dose curve; also: nearly all actives have a fitted effect of over 30% in size; also: potency is read from the fitted curve at half-maximal effect)
How it was run: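 Compounds were tested for PR agonism in HEK 293T cells bearing a beta-lactamase gene under UAS control. Treatment lasted 16 hr at 37C; signal came from fluorescence of a FRET substrate.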

[2] = target: Progesterone receptor (Homo sapiens) (UniProt P06401); test: qHTS assay to identify small molecule antagonists of the progesterone receptor (PR) signaling pathway (AID 1346795; active = well fitted inhibition curve with a large enough effect in the signal ratio in the repeat runs, not every such curve was filed as active; the % refers to the signal ratio)
How it was run: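 In HEK293T cells bearing the PR-UAS-bla reporter, compound effects on promegestone-driven (1 nM) beta-lactamase expression are assessed after 16 hr using a fluorescent FRET substrate incubated 2 hr at room temperature.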

[3] = qHTS assay to identify small molecule antagonists of the progesterone receptor (PR) signaling pathway - cell viability counter screen (AID 1346798); also: series mostly up to about 92 µM; nearly all actives have a fitted effect of over 50% in size
How it was run: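 Following a 4 hr attachment, PR-UAS-bla HEK293T cells in charcoal-stripped FBS medium were exposed to compounds with R5020 for 16 hr; CellTiter-Glo was added and luminescence read after 30 min at room temperature.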

[4] = qHTS assay to identify small molecule antagonists of the TGF-beta/Smad signaling pathway - cell viability counter screen (AID 1346824); also: nearly all actives have a fitted effect of over 50% in size
How it was run: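 SBE-bla HEK 293T cells, incubated overnight, then compound plus 0.25 ng/mL TGF-beta1 (stock added) for 5 hr at 37 C. Viability was read in the same wells by CellTiter-Glo luminescence after 30 min at room temperature.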

[5] = qHTS assay to identify small molecule agonists of the TGF-beta/Smad signaling pathway - cell viability counter screen (AID 1346829); also: top concentration of the series differs between compounds; nearly all actives have a fitted effect of over 45% in size
How it was run: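 After overnight seating at 37 C and 5% CO2, reporter cells got compounds for 5 hr and FRET substrate for 2 hr; cell viability then came from CellTiter-Glo luminescence.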

[6] = target: Thyrotropin-releasing hormone receptor (Homo sapiens) (UniProt P34981); test: qHTS assay to identify small molecule antagonists of the thyrotropin-releasing hormone receptor (TRHR) signaling pathway (AID 1346877; active = well fitted inhibition curve with a large enough effect in the repeat runs, not every such curve was filed as active; also: series mostly up to about 51 µM)
How it was run: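 TRHR-expressing HEK293 cells were seeded, cultured 18 h at 37 °C, then loaded with calcium dye for 2 h. Compounds were pre-incubated 5 min at room temperature before 1 nM TRH (final) was added, and kinetic fluorescence was recorded for 3 min.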

[7] = target: Thyrotropin-releasing hormone receptor (Homo sapiens) (UniProt P34981); test: qHTS assay to identify small molecule agonists of the thyrotropin-releasing hormone receptor (TRHR) signaling pathway (AID 1346891; calls by dose curve; also: series mostly up to about 58 µM)
How it was run: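 Screening of agonists relied on calcium signalling in HEK293 cells expressing human TRHR: dye loading 2 h at 37 °C preceded compound addition and a 3-min fluorescence time course.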

[8] = Human pregnane X receptor (PXR) small molecule agonists, qHTS cell viability counter screen (AID 1346977); also: nearly all actives have a fitted effect of over 50% in size
How it was run: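 Tox21 qHTS format; PXR-Luc HepG2, 2,000/well, charcoal-stripped FBS 5%. Cpd exposure 24hr. Read: CellTiter-Fluor fluorescence, multiplexed with luciferase.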

[9] = Caspase-3/7 induction in HepG2 cells by small molecules, qHTS assay (AID 1346978); also: nearly all actives have a fitted effect of over 15% in size
How it was run: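 Wild-type HepG2 cells, 2,000/well, settled 5 hr at 37 C and 5% CO2, then compound-treated for 17 hr; caspase-3/7 activity read by luminescent Caspase-Glo 3/7 after 30 min at room temperature.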

[10] = Caspase-3/7 induction in CHO-K1 cells by small molecules, qHTS cell viability counter screen (AID 1346979); also: nearly all actives have a fitted effect of over 35% in size
How it was run: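 CellTiter-Fluor viability check, qHTS format: wild-type CHO-K1, 16hr compound treatment, 1hr reagent incubation, fluorescence read.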

[11] = Caspase-3/7 induction in CHO-K1 cells by small molecules, qHTS assay (AID 1346980); also: nearly all actives have a fitted effect of over 15% in size
How it was run: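 Wild-type CHO-K1 cells exposed to compounds for 17hr at 37 C, 5% CO2. Caspase-3/7 activity then measured by Caspase-Glo 3/7 luminescence after 30min at room temperature.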

[12] = Caspase-3/7 induction in HepG2 cells by small molecules, qHTS cell viability counter screen (AID 1346981); also: series mostly up to about 92 µM; nearly all actives have a fitted effect of over 30% in size
How it was run: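 Wild-type HepG2 cells (2,000/well) were allowed to settle for 5 hr at 37 C, 5% CO2, then dosed with compounds in DMSO by pin transfer. After 16 hr at 37 C, CellTiter-Fluor was added and fluorescence read 1 hr later.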

[13] = target: Nuclear receptor subfamily 1 group I member 2 (Homo sapiens) (UniProt O75469); test: Human pregnane X receptor (PXR) small molecule agonists, qHTS assay (AID 1346982); also: nearly all actives have a fitted effect of over 35% in size; also: potency is read from the fitted curve at half-maximal effect
How it was run: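 PXR-Luc HepG2 cells (CYP3A4 promoter-driven luciferase) were seeded in medium with 5% charcoal-stripped FBS, left 5 hr at 37 C, then exposed to compounds in DMSO for 24 hr. Luminescence was read after ONE-Glo addition.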

[14] = target: Nuclear receptor subfamily 1 group I member 2 (Rattus norvegicus) (UniProt Q9R1A7); test: Rat pregnane X receptor (rPXR) activation by small molecules, qHTS assay (AID 1346983); settings: rPXR luciferase reporter cells, One-Glo luminescence, 24 h; max activation: stronger effect = higher value; also: nearly all actives have a fitted effect of over 20% in size
How it was run: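 Cell-based rPXR activation assay: rPXR cells, 2,000 per well, rested 5hr at 37 C, then exposed to compounds in DMSO for 24 hr at 37 C. Luciferase activity read by One-Glo luminescence after 30 min at room temperature.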

[15] = target: Nuclear receptor subfamily 1 group I member 2 (Homo sapiens) (UniProt O75469); test: CYP3A4 induction through human pregnane X receptor (PXR) by small molecules, qHTS assay (AID 1346984); also: nearly all actives have a fitted effect of over 40% in size
How it was run: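 DPX-2 cells (HepG2 co-transfected with PXR and CYP3A4 promoter-luciferase) treated with compounds 24 h at 37C; luciferin-IPA CYP3A4 substrate 3uM final added for 3 h, then One-Glo; luminescence read. qHTS format.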

[16] = target: Cytochrome P450 2D6 (Homo sapiens) (UniProt P10635); test: Cytochrome P450 Family 2 Subfamily D Member 6 (CYP2D6) small molecule antagonists: luciferase reporter qHTS assay (AID 1671196); also: nearly all actives have a fitted effect of over 50% in size; also: potency is read from the fitted curve at half-maximal effect; as to activity change, negative = inhibition: series mostly up to about 120 µM
How it was run: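 CYP2D6 enzyme–substrate mix was held with compound for 10 min at room temperature, then NADPH regeneration solution was added and the reaction ran 1 h at room temperature. Luciferin product was detected by luminescence after 20 min with detection reagent.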

[17] = target: Cytochrome P450 2C19 (Homo sapiens) (UniProt P33261); test: Cytochrome P450 Family 2 Subfamily C Member 19 (CYP2C19) small molecule antagonists: luciferase reporter qHTS assay (AID 1671197); also: series mostly up to about 120 µM; nearly all actives have a fitted effect of over 65% in size
How it was run: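 Inhibition of CYP2C19 was scored from loss of luminescence in a P450-Glo proluciferin substrate assay, NADPH-started and run 1 h at 37C, with ketoconazole as positive control.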

[18] = qHTS assay to identify small molecule agonists of the TGF-beta/Smad signaling pathway (AID 1346859; active = well fitted activation curve with a large enough effect in the signal ratio in the repeat runs, not every such curve was filed as active; the % refers to the signal ratio; also: series mostly up to about 77 µM)
How it was run: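 Each well held 4,000 SBE-bla HEK 293T cells incubated overnight before compound addition; 5 hr later the cleavable FRET substrate went on for 2 hr at room temperature, and fluorescence was read at two emissions.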
% is scaled to controls: 0 for no effect and ±100 for the full control effect.

Sequence of Thyrotropin-releasing hormone receptor (Homo sapiens) (P34981 whole entry, looked up): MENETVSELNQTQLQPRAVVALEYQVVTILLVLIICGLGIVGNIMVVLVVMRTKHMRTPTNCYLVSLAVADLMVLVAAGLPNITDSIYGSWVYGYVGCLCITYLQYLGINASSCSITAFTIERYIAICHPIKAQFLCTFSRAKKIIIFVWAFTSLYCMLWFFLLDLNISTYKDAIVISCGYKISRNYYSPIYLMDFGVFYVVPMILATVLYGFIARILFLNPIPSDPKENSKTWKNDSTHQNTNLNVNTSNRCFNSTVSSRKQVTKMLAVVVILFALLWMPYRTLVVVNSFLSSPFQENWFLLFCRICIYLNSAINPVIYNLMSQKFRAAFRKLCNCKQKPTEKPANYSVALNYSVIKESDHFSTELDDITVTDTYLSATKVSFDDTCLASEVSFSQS
Sequence of Nuclear receptor subfamily 1 group I member 2 (Rattus norvegicus) (Q9R1A7 whole entry, looked up): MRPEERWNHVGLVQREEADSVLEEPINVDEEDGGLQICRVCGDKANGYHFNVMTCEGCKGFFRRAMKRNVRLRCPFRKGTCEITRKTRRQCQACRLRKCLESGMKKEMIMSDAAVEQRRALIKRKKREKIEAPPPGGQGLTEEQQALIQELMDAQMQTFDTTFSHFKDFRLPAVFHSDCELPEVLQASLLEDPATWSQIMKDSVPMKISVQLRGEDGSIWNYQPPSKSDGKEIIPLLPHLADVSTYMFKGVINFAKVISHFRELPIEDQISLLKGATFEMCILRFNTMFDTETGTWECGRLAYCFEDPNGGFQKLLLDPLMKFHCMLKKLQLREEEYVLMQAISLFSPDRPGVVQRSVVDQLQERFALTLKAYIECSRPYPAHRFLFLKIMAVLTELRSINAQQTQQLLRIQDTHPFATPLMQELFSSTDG
Sequence of Cytochrome P450 2D6 (Homo sapiens) (P10635 whole entry, looked up): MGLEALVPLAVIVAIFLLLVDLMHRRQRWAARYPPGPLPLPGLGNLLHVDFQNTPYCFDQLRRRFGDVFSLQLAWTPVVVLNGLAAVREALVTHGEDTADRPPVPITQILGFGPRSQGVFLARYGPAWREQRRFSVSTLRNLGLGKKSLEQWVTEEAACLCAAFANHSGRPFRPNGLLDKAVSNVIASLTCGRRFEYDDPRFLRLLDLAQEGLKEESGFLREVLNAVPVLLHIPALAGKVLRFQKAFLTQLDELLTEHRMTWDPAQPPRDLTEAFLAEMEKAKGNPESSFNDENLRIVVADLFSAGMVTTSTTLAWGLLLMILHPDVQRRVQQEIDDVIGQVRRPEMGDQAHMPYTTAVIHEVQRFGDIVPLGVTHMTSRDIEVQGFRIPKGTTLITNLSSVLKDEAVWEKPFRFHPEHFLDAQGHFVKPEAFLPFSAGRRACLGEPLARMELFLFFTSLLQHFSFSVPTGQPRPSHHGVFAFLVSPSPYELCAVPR
Sequence of Progesterone receptor (Homo sapiens) (P06401 whole entry, looked up): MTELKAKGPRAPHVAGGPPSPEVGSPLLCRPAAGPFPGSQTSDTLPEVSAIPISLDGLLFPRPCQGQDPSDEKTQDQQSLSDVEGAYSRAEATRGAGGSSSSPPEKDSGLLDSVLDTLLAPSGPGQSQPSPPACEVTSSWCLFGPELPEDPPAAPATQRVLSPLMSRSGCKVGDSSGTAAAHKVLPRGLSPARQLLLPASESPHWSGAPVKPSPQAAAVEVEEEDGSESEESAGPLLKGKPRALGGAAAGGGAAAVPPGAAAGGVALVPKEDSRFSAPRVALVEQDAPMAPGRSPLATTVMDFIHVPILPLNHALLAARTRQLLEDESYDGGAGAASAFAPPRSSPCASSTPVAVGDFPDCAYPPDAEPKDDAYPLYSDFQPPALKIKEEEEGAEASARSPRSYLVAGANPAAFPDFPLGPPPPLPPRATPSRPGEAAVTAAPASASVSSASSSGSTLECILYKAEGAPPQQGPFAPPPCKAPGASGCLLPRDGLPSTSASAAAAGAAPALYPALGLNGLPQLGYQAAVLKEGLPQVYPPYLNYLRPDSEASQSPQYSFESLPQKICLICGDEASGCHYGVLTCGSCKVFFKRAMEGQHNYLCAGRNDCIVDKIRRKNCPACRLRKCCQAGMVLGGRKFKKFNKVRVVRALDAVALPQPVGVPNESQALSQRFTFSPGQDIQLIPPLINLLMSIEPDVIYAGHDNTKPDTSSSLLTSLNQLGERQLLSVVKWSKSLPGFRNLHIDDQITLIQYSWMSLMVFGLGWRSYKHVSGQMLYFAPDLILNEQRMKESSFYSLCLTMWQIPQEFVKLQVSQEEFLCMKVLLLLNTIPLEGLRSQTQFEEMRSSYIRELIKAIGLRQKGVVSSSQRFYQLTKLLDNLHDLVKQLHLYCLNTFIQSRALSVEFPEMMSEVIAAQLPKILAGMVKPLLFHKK
Sequence of Nuclear receptor subfamily 1 group I member 2 (Homo sapiens) (O75469 whole entry, looked up): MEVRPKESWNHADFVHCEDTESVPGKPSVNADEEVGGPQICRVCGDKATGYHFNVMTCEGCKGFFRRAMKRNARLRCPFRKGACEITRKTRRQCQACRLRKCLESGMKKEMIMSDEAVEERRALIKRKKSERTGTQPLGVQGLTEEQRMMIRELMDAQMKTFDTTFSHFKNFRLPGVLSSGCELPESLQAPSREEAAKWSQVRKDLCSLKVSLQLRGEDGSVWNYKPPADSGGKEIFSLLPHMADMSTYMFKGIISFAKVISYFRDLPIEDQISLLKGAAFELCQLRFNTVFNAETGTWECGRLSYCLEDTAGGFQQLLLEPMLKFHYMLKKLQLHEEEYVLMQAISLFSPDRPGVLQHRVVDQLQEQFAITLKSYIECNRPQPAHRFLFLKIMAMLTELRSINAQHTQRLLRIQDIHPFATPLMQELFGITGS
Sequence of Cytochrome P450 2C19 (Homo sapiens) (P33261 whole entry, looked up): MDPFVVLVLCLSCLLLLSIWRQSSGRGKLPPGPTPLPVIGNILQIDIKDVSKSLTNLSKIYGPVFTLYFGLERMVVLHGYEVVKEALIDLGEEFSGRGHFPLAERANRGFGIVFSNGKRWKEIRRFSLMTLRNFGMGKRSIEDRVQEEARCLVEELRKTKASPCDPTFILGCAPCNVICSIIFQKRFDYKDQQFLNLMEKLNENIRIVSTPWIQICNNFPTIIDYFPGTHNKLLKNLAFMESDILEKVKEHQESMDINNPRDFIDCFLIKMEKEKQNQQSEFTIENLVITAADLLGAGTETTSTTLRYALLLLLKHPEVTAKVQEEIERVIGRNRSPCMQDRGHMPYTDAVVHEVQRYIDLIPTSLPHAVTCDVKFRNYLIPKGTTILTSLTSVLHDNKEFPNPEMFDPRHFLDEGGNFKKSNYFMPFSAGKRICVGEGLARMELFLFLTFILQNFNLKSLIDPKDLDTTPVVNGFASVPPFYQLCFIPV

Cc1ncc(CO)c(C=O)c1O
inactive: Potency [1] | Potency [2] | Potency [3] | Potency [4] | outcome [5] | outcome [6] | Potency [7] | Potency [8] | Potency [9] | Potency [10] | Potency [11] | Potency [12] | Potency [13] | max activation [14] -0.222% | Potency [15] | Potency [16] | Potency [17]

CCCCC(=O)OCC(=O)[C@H]1[C@H](C)C[C@H]2[C@@H]3C[C@H](F)C4=CC(=O)C=C[C@]4(C)[C@@]3(F)[C@@H](O)C[C@@]21C
active: Potency [1] 0.0133 µM | Potency [13] 9.44 µM
inactive: Potency [2] | Potency [3] | Potency [4] | outcome [5] | Potency [18] | Potency [9] | Potency [10] | Potency [11] | Potency [12]

CCCCCCCC#N
inactive: Potency [1] | Potency [2] | Potency [3] | Potency [4] | outcome [5] | Potency [18] | outcome [6] | Potency [7] | Potency [10] | Potency [11] | Potency [12] | Potency [16]

Cc1cccc(Nc2ccccc2)c1
inactive: Potency [1] | Potency [2] | Potency [3] | Potency [4] | outcome [5] | Potency [18] | Potency [8] | Potency [10] | Potency [11] | Potency [12]

NC(N)=NCCC[C@H](N)C(=O)O
inactive: activation [1] -0.127% [at 8.39 µM] | activity change, negative = inhibition [2] 7.3% [at 8.39 µM] | activity change, negative = cytotoxicity [3] -0.687% [at 8.39 µM] | viability change, negative = cytotoxic [4] 7.48% [at 6.97 µM] | activity change, negative = cytotoxicity [5] 6.19% [at 6.97 µM] | activation [18] 2.75% [at 6.97 µM] | activity, negative = inhibition [6] -3.14% [at 4.65 µM] | activation [7] 0.134% [at 5.23 µM] | activity change, negative = cytotoxicity [8] 6.78% [at 8.39 µM] | caspase activation [9] 0.0391% [at 8.39 µM] | activity change, negative = cytotoxicity [10] -0.503% [at 8.39 µM] | caspase-3/7 activation [11] 0.0695% [at 8.39 µM] | activity change, negative = cytotoxicity [12] -0.647% [at 8.39 µM] | activity change, negative = inhibition [16] -7.41% [at 10.5 µM]

CC[N+](C)(CC)CCOC(=O)C(O)(c1ccccc1)C1CCCCC1 (centres undefined)
inactive: Potency [1] | Potency [2] | Potency [3] | Potency [4] | outcome [5] | Potency [18] | Potency [8] | Potency [9] | Potency [10] | Potency [11] | Potency [12] | Potency [13]
active: Potency [16] 0.776 µM

COc1ccnc(CS(=O)c2nc3ccc(OC(F)F)cc3[nH]2)c1OC (centres undefined)
active: Potency [16] 2.75 µM
inactive: Potency [1] | Potency [2] | Potency [3] | Potency [4] | outcome [5] | Potency [18] | Potency [8] | Potency [9] | Potency [10] | Potency [11] | Potency [12] | Potency [13] | max activation [14] 0.184%

O=C(NCCO[N+](=O)[O-])c1cccnc1
inactive: Potency [1] | Potency [2] | Potency [3] | Potency [4] | outcome [5] | outcome [6] | Potency [7] | Potency [8] | Potency [9] | Potency [10] | Potency [11] | Potency [12] | max activation [14] -6.7%
